Sampled rows, rich in hits. Any-hit rate of the full collection: about 5.3%.
IMPase Li cell: qHTS Assay for Identifying the Cell-Membrane Permeable IMPase Inhibitors: Potentiation with Lithium; CHO-M1 cells, IP1 TR-FRET (IP-One), carbachol + lithium; Potency, µM (top dose mostly 59.4 µM), without a hit: at the highest dose activity, negative = IMPase inhibition, hits mostly inhibitors; hit rate 0.35% among 210,000;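 note: IP1 builds up when IMPase is blocked and the TR-FRET signal falls; potency is the fitted concentration of half-maximal effect; plate controls were basal vehicle for no effect and high inhibitor control for full effect; nearly all actives have a fitted effect of over 50% in size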
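Readout is a homogeneous TR-FRET IP1 immunoassay (Ex 320, Em 665 and 620), where raised cytosolic IP1 lowers signal. Cells were CHO-M1 treated 30 min at 37C with test compounds plus a little lithium; AC50 values came from Hill-equation fitting.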
12-hLO inh: qHTS Assay for Inhibitors of 12-hLO (12-human lipoxygenase) | Polyunsaturated fatty acid lipoxygenase ALOX12 (Homo sapiens), P18054 | purified 12-hLO, xylenol orange hydroperoxide absorbance | Potency, µM (series often up to 57.1 µM), without a hit: top-dose activity change, negative = inhibition, actives largely listed as inhibitors | hit rate 0.12% among 150,000; note: potency is the fitted concentration of half-maximal effect; nearly all actives have a fitted effect of over 55% in size
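Lipoxygenase turnover measured by absorbance at 573 and 405 nm after Fe-XO development. Human 12hLO 150 nM, arachidonate 40 uM, pH 7.0 Hepes buffer with detergent; 15 min compound preincubation, 30 min reaction.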
15-hLO-2 inh: qHTS Assay for Inhibitors of 15-hLO-2 (15-human lipoxygenase 2) | Polyunsaturated fatty acid lipoxygenase ALOX15B (Homo sapiens), O15296 | purified 15hLO-2, xylenol orange hydroperoxide absorbance | Potency, µM (doses to about 57.1 µM), without a hit: at the top dose activity change, negative = inhibition, hits mostly inhibitors | hit rate 0.56% among 110,000 | AID 881, 2007; note: potency is the fitted concentration of half-maximal effect; nearly all actives have a fitted effect of over 60% in size
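Enzyme 50 nM, AA 45 uM, 25 mM Hepes pH 7.5 + 0.01% Triton X-100; cpd preinc 15 min RT, rxn 90 min RT; stop/detect with 200 uM XO + 300 uM Fe(II) in 50 mM H2SO4, 30 min; A573/A405.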
HPGD block: qHTS Assay for Inhibitors of HPGD (15-Hydroxyprostaglandin Dehydrogenase) | Potency, µM, for inactives: at the top dose activity change, negative = inhibition, actives largely listed as inhibitors | purified HPGD, NADH fluorescence kinetic, PGE2 substrate | 15-hydroxyprostaglandin dehydrogenase [NAD(+)] (Homo sapiens), P15428 | AID 894, 2007 | hit rate 4.3% among 150,000; active = well fitted inhibition curve with a large enough effect, not every such curve was filed as active; inconclusive = small, poorly fitted or top-dose-only effect, or another doubt; inactive = no such curve, though single readings can be large or run the other way; note: potency is the fitted concentration of half-maximal effect
Target sequence (P15428 whole entry, looked up): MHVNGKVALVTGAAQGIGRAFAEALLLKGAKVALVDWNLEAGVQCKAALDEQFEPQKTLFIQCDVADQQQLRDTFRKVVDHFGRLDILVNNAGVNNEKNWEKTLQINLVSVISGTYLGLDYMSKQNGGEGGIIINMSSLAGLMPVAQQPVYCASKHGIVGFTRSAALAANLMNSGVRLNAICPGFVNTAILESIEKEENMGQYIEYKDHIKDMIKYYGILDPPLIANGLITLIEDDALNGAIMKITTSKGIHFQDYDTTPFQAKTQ
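NADH formation kinetics: reaction with 30 uM PGE2 and 1 mM NAD+ (final), 20 nM enzyme, Tris-HCl pH 8 with Tween 20, after 15 min compound preincubation at room temperature. Fluorescence change, last versus first of five reads.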
PNC inhibitor: High Content Assay for Compounds that inhibit the Assembly of the Perinucleolar Compartment; activity change (PNC), negative = inhibition, % at 10 µM; AID 2417, 2010; hit rate 3.1% among 140,000; PC3M PTB-GFP, PNC prevalence imaging, 16 h; hits give low values;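 active = readout at or below -70, meaning at least 70% loss of cells showing the perinucleolar compartment, a nuclear body marking cancer cells; inconclusive = readout between -30 and a set limit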;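 note: plate controls were DMSO wells for no effect and camptothecin positive control wells for full effect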
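Compounds are pinned in duplicate onto adhered PC3M cells stably expressing GFP-tagged PTB and incubated 16 h at 37 C. Cells are then fixed, nuclei stained with Hoechst, and PNC-positive cells counted.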
IMPase inh: qHTS Assay for Identifying the Cell-Membrane Permeable IMPase Inhibitors; CHO-M1 cells, IP1 accumulation, HTRF TR-FRET ratio; inhibition (IP1 accumulation), % at 46.1 µM; 120,000 tested, under 10 active; active = well fitted curve in the direction sought with a large enough effect in the signal ratio, not every such curve was filed as active; inconclusive = small, poorly fitted or top-dose-only effect, or a change in a side signal; inactive = no such curve, though single readings can be large or run the other way; the % refers to the signal ratio;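 note: cells stimulated with carbachol in lithium chloride buffer; plate controls were DMSO basal wells for no effect and reference inhibitor wells for full effect; higher means more IMPase inhibition seen as more IP1 and lower FRET ratio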
Target sequence (P97697 whole entry, looked up): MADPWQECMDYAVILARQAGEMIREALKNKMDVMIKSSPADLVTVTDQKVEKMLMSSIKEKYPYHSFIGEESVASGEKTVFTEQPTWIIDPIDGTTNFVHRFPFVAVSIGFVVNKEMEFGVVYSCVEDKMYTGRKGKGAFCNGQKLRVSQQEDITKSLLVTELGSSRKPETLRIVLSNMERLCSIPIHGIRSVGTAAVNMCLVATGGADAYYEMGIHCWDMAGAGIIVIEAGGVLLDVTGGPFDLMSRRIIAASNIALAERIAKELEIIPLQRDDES
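Carbachol-driven Gq signalling in CHO-M1 cells (2000/well) generates IP1. Compounds that block IMPase raise IP1 and so reduce the FRET signal from Eu-anti-IP1 and d2-IP1 after a 10 min room-temperature lysis.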
* marks the source's active call; other numbers are inactive results; ? = inconclusive; · = not tested or not shown; [ ] = dose if it differs, or a comment. Unless noted, calls come from the whole dose curve; as a rule, active = well fitted curve in the direction sought with a large enough effect; inconclusive = small, poorly fitted or top-dose-only effect, or another doubt; inactive = no such curve, though single readings can be large; an effect the other way counts as inactive or inconclusive. Unless noted, % is set by controls: 0 for no effect and ±100 for the full control effect.

SMILES | IMPase Li cell | 12-hLO inh | 15-hLO-2 inh | HPGD block | PNC inhibitor | IMPase inh
Cc1cccc(-n2c(-c3ccco3)n[nH]c2=S)c1 | ? | 0% | · | -13% | ? | ·
CCCc1c(OCCCCc2nn[nH]n2)ccc(C(C)=O)c1O | -3% | -1% | 18% | -12% | -9 | ·
COc1ccc(NC(=O)N2CC[C@@]3(CCCN(C(=O)c4cccc(F)c4)C3)C2)cc1 | 9% | 1% | -3% | -10% | · | ·
CCc1nnc(NC(=O)CSc2nc3cc(OC)c(OC)cc3cc2C)s1 | 20% | · | · | · | · | ·
CSc1nc(-c2ccc(Cl)cc2)c(C#N)c(=O)[nH]1 | -13% | · | · | · | · | ·
c1ccc(COc2ccc(Nc3ncnc4nc[nH]c34)cc2)cc1 | 17%[38.3 µM] | 2% | 39% | 16µM* | -10 | 7
Cc1ccc(-n2c(Cl)c(Cl)nc(Cl)c2=O)cc1 | 17% | -2% | · | 2.5µM* | ? | ·
O=C(Nc1ccc2c(c1)ncn2-c1ccccc1)c1ccco1 | 6% | 3% | -2% | 32µM* | -21 | -6
O=C(CCc1ccccc1)N1CCN(CCO)CC1 | -15%[38.3 µM] | 7% | 6% | 4% | -89* | 2
COc1cnn(-c2ccccc2)c(=O)c1SCc1ccc(Cl)cc1Cl | 14%[38.3 µM] | -17% | -3% | -11% | ? | 11
COc1ccc(OCc2cccc(C(=O)Nn3cc([N+](=O)[O-])cn3)c2)cc1 | 9% | -3% | · | -33% | -99* | 6
Cc1ccc(-c2cc(-c3n[nH]c(=S)n3C)c3ccccc3n2)cc1 | -4% | · | · | · | · | ·
CNS(=O)(=O)c1ccc2nc(NC(=O)/C=C/c3ccco3)sc2c1 | -9% | · | · | · | · | ·
O=C(NCCc1ccccc1)c1cc2sccc2n1Cc1ccccc1 | 6%[38.3 µM] | -2% | 3% | 16µM* | -4 | ?
C=CCNC(=O)c1oc2ccc(S(=O)(=O)N(CC)CC)cc2c1C | 6%[38.3 µM] | -6% | -7% | 20µM* | -29 | 3
C[C@H](N=C(NC#N)Nc1ccncc1)C(C)(C)C | 11% | -4% | 20% | -28% | · | 2
Cc1nnc(SCC(=O)NCc2cccs2)n1-c1ccccc1 | -18%[38.3 µM] | -2% | -6% | 2% | -21 | -13
Nc1ccc(N=Nc2ccc(-c3ccc(O)cc3)cc2)c2ccc(S(=O)(=O)O)cc12 | 6% | -7%[11.4 µM] | 2.5µM* | -7% | · | ·
Cn1c(C(=O)NCc2ccccc2)cc2oc3ccccc3c21 | 29%[38.3 µM] | -1% | 2% | ? | -106* | 13
CCc1[nH]c(=S)c(C#N)c2c1CCCC2 | -9% | -1% | · | 20µM* | 2 | ·
CCCCn1nnnc1NCc1ccc(N(CC)CC)cc1 | 33%[38.3 µM] | 3% | -7% | 2% | -22 | 5
N#CCSc1nnc(Nc2ccccc2)s1 | 15%[38.3 µM] | 0% | -12% | 28µM* | 20 | 4
COc1cc(SC)ccc1C(=O)NCc1ccccc1 | 11% | -3% | · | 25µM* | -17 | -8
O=C(NCc1ccccc1)c1cc[n+](Cc2ccccc2)cc1 | 7% | · | · | · | · | ·
CCC1=C2CC[C@H]3C(=O)N(c4ccccc4)C(=O)[C@H]3[C@H]2[C@@]2(Cc3ccccc3)C(=NCC3CC3)OC(=O)N2C1=O | 3% | -4% | 0% | -4% | · | ·
SMILES | IMPase Li cell | 12-hLO inh | 15-hLO-2 inh | HPGD block | PNC inhibitor | IMPase inh
CCNC(=O)NC(=O)CN(C)c1ccccc1 | -3% | · | · | · | · | ·
CCCc1c(OCC(O)COc2ccc3c(=O)cc(C(=O)O)oc3c2CCC)ccc(C(C)=O)c1O (stereo not drawn) | -2% | -2%[0.00818 µM] | -15%[0.0915 µM] | 18µM* | · | ·
CCCNC(=S)N(Cc1ccccc1)Cc1nc2ccccc2c(=O)[nH]1 | 6% | 1% | · | -20% | 5 | ·
CC(=O)c1cc(CN2CCN(C3CCCCC3)C(CCO)C2)cs1 (stereo not drawn) | 26% | · | · | · | · | ·
CC(C)CC(N=Cc1c(O)c2ccccc2oc1=O)C(=O)O (stereo not drawn) | -13% | · | · | · | · | ·
CC(=O)N1N=C(c2ccc(C)o2)CC1c1cccc(F)c1 (stereo not drawn) | 2% | · | · | · | · | ·
COC(=O)C(Cc1ccccc1)NC(=O)C(CC(C)C)NC(=O)OC(C)(C)C (stereo not drawn) | -3% | 1% | · | -3% | -112* | ·
O=C(Nc1ccccc1)NC1(C(=O)NCCCN2CCOCC2)CCCCC1 | -6%[38.3 µM] | 0% | -1% | -2% | -3 | -2
COc1cccc(-n2nnc3c(=O)n(Cc4cccc(F)c4)cnc32)c1 | -4%[38.3 µM] | -17% | -3% | 14µM* | -3 | -4
O=C(/C=C/c1ccc(F)cc1)NCCC1=CCCCC1 | -4%[38.3 µM] | 0% | -5% | -20% | 106 | 1
Cc1cccc(C)c1NC(=O)CC(NCCc1ccccc1)C(=O)O (stereo not drawn) | -2% | 2% | · | -10% | 15 | ·
O=C(COc1ncnc2c(Cl)cc(Cl)cc12)N1CCCCC1 | -7%[38.3 µM] | -7% | -10% | -6% | 12 | -5
COc1ccc(CCNC(=O)CCN2C(=O)c3cccc4cccc(c34)C2=O)cc1OC | 13% | · | · | · | · | ·
Cc1nc(NCCCO)c(C#N)c2c1COC(C)(C)C2 | · | -9% | -3% | · | -122* | 6
Cc1ccccc1NC(=S)NCc1ccc2[nH]c3c(c2c1)CCCC3 | 33% | 14µM* | · | 20µM* | 25 | ·
O=C(Cn1nnc(-c2ccccc2)n1)N/N=C/c1cc([N+](=O)[O-])ccc1O | -7% | -2% | · | 14µM* | ? | -5
Cc1ccc(/C=N/n2c(-c3cccnc3)n[nH]c2=S)s1 | 2% | -7% | · | 13µM* | -23 | ·
Cc1ccc(NC2=C(NCCO)C(=O)c3ccccc3C2=O)cc1 | 27% | -5% | · | -3% | 25 | ·
Cc1nc(NC(=S)NC(=O)c2cccs2)sc1C(=O)N(C)C | 19%[38.3 µM] | -3% | -11% | 22µM* | -20 | 2
CCSc1cnn(-c2ccccc2)c(=O)c1SCC | 10µM* | 1% | -1% | -21% | 61 | ?
CCOc1ccc(CN(C)CC(=O)Nc2ccc(N3CCOCC3)cc2)cc1OC | 11% | 6% | · | -9% | -20 | 7
O=C(Nc1ccccc1)c1cc2ccccc2o1 | 5% | 15% | · | -16% | -100* | -6
CCCCc1nc2ccn(CC(=O)N(C)C)c(=O)c2n1Cc1ccc(-c2ccccc2-c2nn[nH]n2)cc1 | 3% | -2%[0.00818 µM] | 0%[0.0915 µM] | -8% | · | ·

Screens from PubChem BioAssay.
